Assay: COS7 lysate on small-molecule microarray, probe aHis, 635 nm (AID 1123);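 note: z-score combines 667nm fluorescence intensity with signal-to-noise per printed compound spot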
Conditions: COS7 cell lysate, fluorescence, higher = more signal

Structure (SMILES)	composite z-score
CCCN1C(=O)[C@@]2(CCC(=O)OC(C)(C)C)N=C(c3ccc(OCCCO)cc3)O[C@H]2c2ccccc21	1.69
O=C(O)[C@H]1C[C@H]2C(=O)NCC(=O)N2[C@H]1c1ccc(O)cc1	0.921
CC(C)c1ccc(NN2C(C(O)c3ccc(N(C)C)cc3)C=CC3C(=O)N(c4ccccc4)C(=O)C32)cc1 (configuration not stated)	2.76
CCC[C@@H]1C=C(C(=O)O)[C@H](c2ccc(C)cc2)N1S(=O)(=O)c1ccc(C)cc1	2.71
CC(C)c1ccc(NN2C(C(O)c3c(F)cccc3Cl)C=CC3C(=O)N(c4ccccc4)C(=O)C32)cc1 (configuration not stated)	2.26
CC(C)=CCCC(C)=CC(O)C1C=CC2C(=O)N(c3ccccc3)C(=O)C2N1Nc1ccccc1 (configuration not stated)	1.52
COCC1=C2[C@@H](CCc3ccccc3)OB(O)C[C@@H]2[C@@H]2C(=O)N(Cc3ccccc3)C(=O)[C@@H]2C1	0.532
COC(=O)[C@@]1(Cc2ccc(OC)cc2)[C@H]2c3cc(C(=O)N4CCCC4)n(CCc4c[nH]c5cc(F)ccc45)c3C[C@H]2CN1C(=O)c1ccccc1	3.24
CC(C)N1CC=CC23O[C@@H]4C=CCOC(=O)[C@@H]4[C@H]2C(=O)N(CCO)[C@@H]3C1=O (some centres not stated)	1.29
COC(=O)C(CC#Cc1ccc2c(c1)[C@]1(C(=O)N2)[C@H](c2ccc(OCCO)cc2)N2[C@H](c3ccccc3)[C@H](c3ccccc3)OC(=O)[C@H]2[C@@H]1C(=O)NC[C@H](O)c1ccccc1)C(=O)OC	1.97
CC(C)NC(=O)[C@@]1(Cc2ccccc2I)c2ccccc2C(=O)N(Cc2ccccc2)[C@H]1c1ccc(CO)cc1	1.96
CCOC(=O)C[C@H]1[C@H](OC(=O)Cc2ccc3c(c2)OCO3)[C@@H](NC(=O)c2ccc(-c3ccccc3)cc2)c2cc(OCCCO)ccc2N1C(=O)c1ccccc1	0.341
CC(c1ccccc1)C(O)C1C=CC2C(=O)NC(=O)C2N1Nc1ccccn1 (configuration not stated)	0.954
COc1ccc(C#Cc2ccc3c(c2)[C@]2(C(=O)N3)[C@H](c3ccc(O)cc3)N3[C@H](c4ccccc4)[C@H](c4ccccc4)OC(=O)[C@H]3[C@@H]2C(=O)NC[C@H](O)c2ccccc2)cc1	2.78
O=C1O[C@H](c2ccccc2)[C@H](c2ccccc2)N2[C@H]1[C@@H](C(=O)O)[C@]1(C(=O)Nc3ccc(C#CC4(O)CCCCCC4)cc31)[C@H]2c1ccc(OCCO)cc1	2.58
NCCCCCCNC(=O)[C@H]1C[C@H]2C(=O)NCC(=O)N2[C@H]1c1cccc(OCCO)c1	1.07
C=CCOC(=O)[C@H]1[C@@H]2C(=O)O[C@@H](c3ccccc3)[C@@H](c3ccccc3)N2[C@@H](c2ccc(OCCOC(=O)[C@@H]3C[C@@H]4C(=O)NCC(=O)N4[C@@H]3c3ccc(O)cc3)cc2)[C@]12C(=O)Nc1ccccc12	2.45
[N-]=[N+]=Nc1ccccc1C[C@]1(C(=O)NCCN2CCOCC2)N=C(c2ccc(OCCCO)cc2)O[C@H]1c1ccccc1	2.7
CC(C)N1C(=O)C[C@@](C(=O)NCc2ccccc2)(c2ccc([N+](=O)[O-])cc2)[C@H]1c1ccc(CO)cc1	2.37
O=C1OCCC/C=C\[C@H]2OC34C=CCN(Cn5nnc6ccccc65)C(=O)[C@H]3N(CCCCCO)C(=O)[C@@H]4C12 (some centres not stated)	0.0505
NCCCCCNC(=O)[C@H]1C[C@H]2C(=O)NCC(=O)N2[C@H]1c1cccc(OCCO)c1	1.12
CN1C=C(C(=O)OCCS(C)(=O)=O)C(C(=O)OCCS(C)(=O)=O)=CC(CCCO)=CC1C1CC1 (configuration not stated)	0.606
COCCOC(=O)N1C(=O)[C@@]2(c3cc(C#CC4=CCCCC4)ccc31)[C@H](C(=O)NC[C@H](O)c1ccccc1)[C@H]1C(=O)O[C@H](c3ccccc3)[C@H](c3ccccc3)N1[C@@H]2c1ccc(O)cc1	0.824
CCCCCCCCCCC(O)C1C=CC2C(=O)N(Cc3ccccc3)C(=O)C2N1n1cnnc1 (configuration not stated)	1.1
Cc1ccccc1C(O)C1C=CC2C(=O)N(C)C(=O)C2N1N1CCCCC1 (configuration not stated)	2.92
CC(=O)NCCCC[C@@H]1NC(=O)[C@@H]2C[C@H](C(=O)NCCCCCCNC(=O)CS)[C@H](c3ccc(O)cc3)N2C1=O	0.846
C=CCOC(=O)[C@H]1[C@@H]2C(=O)O[C@@H](c3ccccc3)[C@@H](c3ccccc3)N2[C@@H](c2ccc(OCCOC(=O)[C@@H]3C[C@@H]4C(=O)N5CCC[C@H]5C(=O)N4[C@@H]3c3ccc(O)cc3)cc2)[C@]12C(=O)Nc1ccccc12	1.36

Reference: PubChem BioAssay
